Test results taken from PubChem BioAssay (NCATS).
Inconclusive results are not listed. Calls of active or inactive are those of the source. Calls come from the whole dose curve; as a rule, active = well fitted curve in the direction sought with a large enough effect; inconclusive = small, poorly fitted or top-dose-only effect, or another doubt; inactive = no such curve, though single readings can be large; an effect the other way counts as inactive or inconclusive.

Legend:
[1] = Quantitative High-Throughput drug screen in 47 multiple myeloma cell lines against the NCATS MIPE library collection: Karpas417_ECACC cell viability assay (AID 1918961); details: Karpas417 myeloma viability, CellTiter-Glo ATP luminescence, 48 h; viability (% of DMSO): at 45.8 µM (top of the series); note: potency is the fitted concentration of half-maximal effect
How it was run: (§1)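 Luminescent ATP measurement with CellTiter-Glo gives viability, scaled between DMSO-only wells (100%) and media-only wells (0%). Cells, 500 per well, faced library compounds for 48 hours at 37C.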

[2] = Quantitative High-Throughput drug screen in 47 multiple myeloma cell lines against the NCATS MIPE library collection: JIM1_ECACC cell viability assay (AID 1918964; note: potency is the fitted concentration of half-maximal effect)
How it was run: (§2)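 Primary qHTS used for cherry-picking: cells at 500/well, library compounds for 48 h (37C, 5% CO2), luminescent ATP assay.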

[3] = Quantitative High-Throughput drug screen in 47 multiple myeloma cell lines against the NCATS MIPE library collection: INA6_PLB cell viability assay (AID 1918965; note: nearly all actives have a fitted effect of over 55% in size; note: potency is the fitted concentration of half-maximal effect)
How it was run: as §1

[4] = Quantitative High-Throughput drug screen in 47 multiple myeloma cell lines against the NCATS MIPE library collection: JJN3_DSMZ cell viability assay (AID 1918966; note: nearly all actives have a fitted effect of over 50% in size; note: potency is the fitted concentration of half-maximal effect)
How it was run: as §2

[5] = Quantitative High-Throughput drug screen in 47 multiple myeloma cell lines against the NCATS MIPE library collection: KMS27_JCRB cell viability assay (AID 1918970); note: nearly all actives have a fitted effect of over 30% in size; note: potency is the fitted concentration of half-maximal effect
How it was run: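 Myeloma cells (500 per well) were exposed to MIPE 4.0 compounds for 48 h at 37 °C, 5% CO2; viability was read as ATP luminescence with CellTiter-Glo, normalized to DMSO-only (100%) and media-only (0%) wells.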

[6] = Quantitative High-Throughput drug screen in 47 multiple myeloma cell lines against the NCATS MIPE library collection: KMS12PE_JCRB cell viability assay (AID 1918972); note: nearly all actives have a fitted effect of over 30% in size; note: potency is the fitted concentration of half-maximal effect
How it was run: as §1

[7] = Quantitative High-Throughput drug screen in 47 multiple myeloma cell lines against the NCATS MIPE library collection: KMS20_JCRB cell viability assay (AID 1918973); note: nearly all actives have a fitted effect of over 45% in size; note: potency is the fitted concentration of half-maximal effect
How it was run: as §2

[8] = Quantitative High-Throughput drug screen in 47 multiple myeloma cell lines against the NCATS MIPE library collection: KMS26_JCRB cell viability assay (AID 1918975); note: nearly all actives have a fitted effect of over 45% in size; note: potency is the fitted concentration of half-maximal effect
How it was run: (§3)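 Inhibition of cell viability is measured here. Each line was plated at 500 cells per well, treated with MIPE 4.0 drugs, kept 48 hours at 37C, then assayed for ATP content by CellTiter-Glo luminescence.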

[9] = Quantitative High-Throughput drug screen in 47 multiple myeloma cell lines against the NCATS MIPE library collection: NCIH929_DSMZ cell viability assay (AID 1918978); note: nearly all actives have a fitted effect of over 35% in size; note: potency is the fitted concentration of half-maximal effect
How it was run: (§4)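 qHTS format: cells plated (500/well), pin-dosed with MIPE 4.0 compounds, kept 48 h at 37 °C. Readout was CellTiter-Glo luminescence, median RLU.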

[10] = Quantitative High-Throughput drug screen in 47 multiple myeloma cell lines against the NCATS MIPE library collection: OCIMY1_PLB cell viability assay (AID 1918979); note: nearly all actives have a fitted effect of over 35% in size
How it was run: as §4

[11] = Quantitative High-Throughput drug screen in 47 multiple myeloma cell lines against the NCATS MIPE library collection: H1112_PLB cell viability assay (AID 1918967; note: nearly all actives have a fitted effect of over 30% in size; note: potency is the fitted concentration of half-maximal effect)
How it was run: as §2

[12] = Quantitative High-Throughput drug screen in 47 multiple myeloma cell lines against the NCATS MIPE library collection: Karpas25_ECACC cell viability assay (AID 1918968; note: nearly all actives have a fitted effect of over 35% in size; note: potency is the fitted concentration of half-maximal effect)
How it was run: as §2

[13] = Quantitative High-Throughput drug screen in 47 multiple myeloma cell lines against the NCATS MIPE library collection: MM1S_ATCC cell viability assay (AID 1918980); note: potency is the fitted concentration of half-maximal effect; nearly all actives have a fitted effect of over 45% in size
How it was run: as §4

[14] = Quantitative High-Throughput drug screen in 47 multiple myeloma cell lines against the NCATS MIPE library collection: MM1R_ATCC cell viability assay (AID 1918981); note: nearly all actives have a fitted effect of over 35% in size; note: potency is the fitted concentration of half-maximal effect
How it was run: as §4

[15] = Quantitative High-Throughput drug screen in 47 multiple myeloma cell lines against the NCATS MIPE library collection: JIM3_ECACC cell viability assay (AID 1918963; note: nearly all actives have a fitted effect of over 35% in size; note: potency is the fitted concentration of half-maximal effect)
How it was run: (§5)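 qHTS of the MIPE 4.0 collection: 500 myeloma cells/well, 48 h drug exposure at 37C in 5% CO2, then CellTiter-Glo for 5 min at room temperature before luminescence reading.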

[16] = Quantitative High-Throughput drug screen in 47 multiple myeloma cell lines against the NCATS MIPE library collection: KMS12BM_JCRB cell viability assay (AID 1918971); note: nearly all actives have a fitted effect of over 35% in size; note: potency is the fitted concentration of half-maximal effect
How it was run: as §3

[17] = Quantitative High-Throughput drug screen in 47 multiple myeloma cell lines against the NCATS MIPE library collection: MOLP8_DSMZ cell viability assay (AID 1918977); note: nearly all actives have a fitted effect of over 45% in size; note: potency is the fitted concentration of half-maximal effect
How it was run: as §4

[18] = Quantitative High-Throughput drug screen in 47 multiple myeloma cell lines against the NCATS MIPE library collection: LP1_DSMZ cell viability assay (AID 1918982); note: nearly all actives have a fitted effect of over 35% in size; note: potency is the fitted concentration of half-maximal effect
How it was run: as §4

[19] = Quantitative High-Throughput drug screen in 47 multiple myeloma cell lines against the NCATS MIPE library collection: KHM11_PLB cell viability assay (AID 1918962)
How it was run: as §5

Structure (SMILES)	Potency [1]	Potency [2]	Potency [3]	Potency [4]	Potency [5]	Potency [6]	Potency [7]	Potency [8]	Potency [9]	Potency [10]	Potency [11]	Potency [12]	Potency [13]	Potency [14]	Potency [15]	Potency [16]	Potency [17]	Potency [18]	Potency [19]	viability (% of DMSO) [1]
O=C(c1ccc(OCCN2CCCCC2)cc1)c1c(-c2ccc(O)cc2)sc2cc(O)ccc12	18.7 µM (active)	37.2 µM (active)	18.7 µM (active)	20.9 µM (active)	20.9 µM (active)	23.5 µM (active)	16.6 µM (active)	20.9 µM (active)	23.5 µM (active)	inactive										
CN1CCC(=C2c3ccccc3C=Cc3ccccc32)CC1	inactive		11.8 µM (active)		23.5 µM (active)	20.9 µM (active)	9.35 µM (active)		5.9 µM (active)		11.8 µM (active)	7.43 µM (active)	14.8 µM (active)	23.5 µM (active)						
COc1ccc(C2CNC(=O)C2)cc1OC1CCCC1 (stereo unspecified)	inactive	inactive			inactive	inactive	inactive	inactive	inactive		inactive			inactive	inactive	inactive	inactive	inactive		
O=C1c2c(O)ccc(O)c2C(=O)c2c(NCCNCCO)ccc(NCCNCCO)c21	16.6 µM (active)	1.66 µM (active)	0.0526 µM (active)	4.18 µM (active)	0.59 µM (active)	2.96 µM (active)	0.132 µM (active)	2.35 µM (active)	0.526 µM (active)		0.332 µM (active)	0.296 µM (active)	0.0469 µM (active)	0.105 µM (active)	1.87 µM (active)	1.05 µM (active)	1.32 µM (active)	5.9 µM (active)	0.833 µM (active)	
Clc1ccccc1C(c1ccccc1)(c1ccccc1)n1ccnc1	0.0093 µM (active)	0.0743 µM (active)	16.6 µM (active)			7.43 µM (active)				inactive	14.8 µM (active)	18.7 µM (active)			18.7 µM (active)	16.6 µM (active)				
Cc1cn([C@H]2C[C@H](N=[N+]=[N-])[C@@H](CO)O2)c(=O)[nH]c1=O		inactive		5.26 µM (active)	5.26 µM (active)				23.5 µM (active)		23.5 µM (active)	26.4 µM (active)	3.32 µM (active)	inactive	26.4 µM (active)	inactive	inactive			84.8% (active)
CCOC(=O)Nc1ccc(NCc2ccc(F)cc2)nc1N	inactive		14.8 µM (active)		18.7 µM (active)						inactive	inactive	23.5 µM (active)		inactive	inactive	inactive	inactive		
CN1C(C(=O)Nc2ccccn2)=C(O)c2ccccc2S1(=O)=O	inactive			inactive		inactive		inactive	inactive		inactive				inactive	inactive	inactive	inactive		
O=c1c(O)c(-c2ccc(O)c(O)c2)oc2cc(O)cc(O)c12	0.0166 µM (active)		11.8 µM (active)						7.43 µM (active)		20.9 µM (active)	16.6 µM (active)	26.4 µM (active)				inactive			
O=C(Nc1ccc([N+](=O)[O-])cc1Cl)c1cc(Cl)ccc1O	0.59 µM (active)	1.05 µM (active)	0.935 µM (active)	1.87 µM (active)	0.935 µM (active)	0.469 µM (active)	0.59 µM (active)	1.87 µM (active)	1.05 µM (active)		1.32 µM (active)	0.332 µM (active)	1.18 µM (active)	1.66 µM (active)	0.59 µM (active)	1.48 µM (active)	1.66 µM (active)	0.743 µM (active)		
CCCCc1oc2ccccc2c1C(=O)c1cc(I)c(OCCN(CC)CC)c(I)c1	13.2 µM (active)	18.7 µM (active)	16.6 µM (active)	18.7 µM (active)	6.62 µM (active)	26.4 µM (active)		20.9 µM (active)	23.5 µM (active)			5.9 µM (active)	2.35 µM (active)	18.7 µM (active)		18.7 µM (active)	23.5 µM (active)			
CN(CCOc1ccc(NS(C)(=O)=O)cc1)CCc1ccc(NS(C)(=O)=O)cc1	inactive	inactive	inactive	inactive		inactive		inactive	inactive			inactive		inactive	inactive		inactive	inactive		
Cc1cn([C@H]2C=C[C@@H](CO)O2)c(=O)[nH]c1=O	0.0108 µM (active)	inactive			inactive	inactive		inactive	inactive		inactive	12.1 µM (active)					inactive	inactive		
NS(=O)(=O)c1cc2c(cc1Cl)NCNS2(=O)=O	0.0066 µM (active)		inactive	7.43 µM (active)	inactive	inactive			inactive	inactive	9.35 µM (active)						inactive	inactive		
